TEAD-YAP inh: TEAD-YAP interaction inhibition; inhibition, % at 9.12 µM; HEK-TIYL cells, TEAD-Gal4/YAP UAS-luciferase luminescence; 640,000 tested, 1.4% active; AID 1259422; in the data active = inhibition above about 32%;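 note: 0% = median of test compound wells and 100% = reference inhibitor wells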
MITF primary: blocks human microphthalmia-associated transcription factor. O75030. AlphaScreen MITF homodimerization, bead proximity signal. inhibition, % at 2.6 µM. 650,000 tested, 0.91% active. AID 1259374; in the data active = inhibition above about 50%;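 note: 0% = vehicle wells with protein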
FBW7 activator: human FBW7 E3 ligase activation, primary screen; Q969H0; AlphaScreen FBW7–phospho-cyclin E peptide binding, activator screen; normalized activity (activation), % at 26.1 µM; 650,000 tested, 0.13% active; in the data active = normalized activity above about 1.9%;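 note: purified mutant Fbw7 with reduced substrate affinity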
GPR151 activ: activates the human receptor GPR151; 650,000 tested, 1% active; PathHunter beta-arrestin GPR151 cells, luminescence; AID 1508602; activation, % at 11.2 µM; in the data active = activation above about 4.9%;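 note: 0% = median of compound wells and 100% = cells with positive control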
Target sequence (Q8TDV0 whole entry, looked up): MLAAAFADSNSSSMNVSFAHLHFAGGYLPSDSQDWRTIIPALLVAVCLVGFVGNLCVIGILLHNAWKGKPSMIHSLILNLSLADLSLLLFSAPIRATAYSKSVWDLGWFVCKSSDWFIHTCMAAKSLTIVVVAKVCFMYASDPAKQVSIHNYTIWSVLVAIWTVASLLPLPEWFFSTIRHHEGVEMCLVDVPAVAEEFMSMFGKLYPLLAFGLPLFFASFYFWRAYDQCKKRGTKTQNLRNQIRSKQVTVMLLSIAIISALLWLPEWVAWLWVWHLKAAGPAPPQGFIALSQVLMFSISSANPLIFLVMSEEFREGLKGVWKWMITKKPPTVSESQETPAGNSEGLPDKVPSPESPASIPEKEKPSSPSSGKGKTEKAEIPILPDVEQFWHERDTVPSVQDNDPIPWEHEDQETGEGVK
* hit, by the source's call; ! = not active in a repeat. A selection: hits, their analogues and other compounds. The true share with any hit is near 3.5%.

SMILES | TEAD-YAP inh | MITF primary | FBW7 activator | GPR151 activ
COc1ccc(O)c(CN2CCc3c(cnc(C)c3CNC(=O)C3CCCO3)C2)c1 (stereo not drawn) | 1 | 8 | 0 | 2
CC(C)(C)c1ccc(-c2nc3ccccc3c(=O)n2NC(=O)c2cccnc2)cc1 | 83* | 10 | 0 | 1
Cc1ccsc1/C=C1\S/C(=N/c2nccs2)NC1=O | 38* | -10 | -1 | -5
O=C(Nc1ccc2c(c1)OC(F)(F)O2)c1cc([N+](=O)[O-])ccc1Cl | 68* | 5 | 0 | 0
COc1ccc(CCNc2nc(N3CCCC3CO)nc3c2ncn3-c2ccccc2)cc1 (stereo not drawn) | 8 | 9 | 0 | -2
COc1ccc(-c2csc(=Nc3ccccc3)n2CCCO)cc1OC | 5 | 11 | 0 | -1
COc1ccc(C2N(C(=O)c3ccccc3)CCN2S(=O)(=O)c2ccccc2)cc1 (stereo not drawn) | 1 | -6 | 0 | 0
COC(=O)C1CCN(C(=O)C2CCCN(C3CCN(Cc4ccccc4)CC3)C2)CC1 (stereo not drawn) | 4 | -2 | 0 | 1
CC1=C(C(=O)OCC(F)(F)F)C(c2ccc(OCc3ccccc3)cc2)NC(=O)N1 (stereo not drawn) | -10 | -1 | 0 | 1
Cc1nn(C(C)C(=O)NCc2ccc(F)cc2)c(=O)c2c1sc1ccccc12 (stereo not drawn) | 6 | -1 | 0 | 1
Cc1nc(-c2coc3cc(O)ccc3c2=O)cs1 | 34* | 8 | 1 | -6
Cn1ccnc1C(NC(=O)N1CCCC1)c1ccc(F)c(F)c1 (stereo not drawn) | 0 | 4 | 0 | 1
COc1ccc(S(=O)(=O)N(Cc2ccccc2)c2ccccc2C(=O)NC2CC2)cc1 | 47* | 4 | 2 | 0
Cc1ccc(-n2[nH]c(=O)c(-c3ccccn3)c2C)cc1 | 52* | 7 | 0 | -5
CC(=O)Nc1ccc(Nc2nc(NCCN3CCOCC3)nc3c2ncn3-c2ccsc2)cc1 | 51* | -5 | 0 | 0
Cn1c2ccccc2c2nnc(SCC(=O)Nc3ccccn3)nc21 | -9 | 16 | 0 | -1
CCOC(=O)c1nnn(-c2nonc2N)c1CN(CC)c1ccccc1 | -8 | -3 | 0 | -1
COc1cccc(-c2nnc3sc(CN4CCc5ccccc5C4)cn23)c1 | 49* | 3 | 0 | 1
Cc1oc2c(c1C(=O)N1CCN(C)CC1)C(=O)c1ccccc1C2=O | 48* | 20 | 0 | -1
COc1ccc(N2CC(O)=C(c3ccccc3)C2=N)c([N+](=O)[O-])c1 | -7 | 5 | 0 | -1
Cc1ccc(N2C(=O)c3cccc(N)c3C2=O)c(C)c1 | 33* | -7 | 0 | 1
Cc1ccc(NC(=O)c2ccc3c(c2)N(CC(=O)Nc2ccccc2)C(=O)C(C)(C)O3)cc1 | 4 | -5 | 0 | 0
Cc1cc(O)c(C)c(O)c1/C=N\NC(=O)CNC(=O)C(c1ccccc1)c1ccccc1 | 33* | 17 | 0 | 0
O=C1OC(c2cc(Cl)ccc2Cl)=N/C1=C\c1ccc2c(c1)OCO2 | 6 | 14 | 0 | 0
Cc1nnc(SCC(=O)c2cc(C)n(CC3CCCO3)c2C)s1 (stereo not drawn) | 41* | 5 | 0 | 0
SMILES | TEAD-YAP inh | MITF primary | FBW7 activator | GPR151 activ
COc1cc(C(=O)N2N=C(C)CC2(O)C(F)(F)F)ccc1O (stereo not drawn) | -15 | 0 | 0 | 0
COc1cc(Nc2nccn3c(-c4ccco4)cnc23)cc(OC)c1OC | 57* | 17 | 0 | 0
Nc1ccc(C(=O)Nc2ccc3nc(-c4ccccc4)[nH]c3c2)cc1 | -37 | -15 | 0 | 3
Cc1ccccc1C(C(=O)NCc1ccco1)N(C(=O)Cn1nnc2ccccc21)C(C)C (stereo not drawn) | 7 | 14 | 0 | 0
Cn1nc(CC(=O)Nc2cccc(C(F)(F)F)c2)c2ccccc2c1=O | 42* | 1 | 0 | 3
CCNC(=O)NC(=O)C(C)OC(=O)CNS(=O)(=O)c1ccc(NC)c([N+](=O)[O-])c1 (stereo not drawn) | 3 | 7 | 0 | 0
O=C(C1CC(Cc2cccc(Cl)c2)=NO1)N1CC2CCC1C2 (stereo not drawn) | -48 | 12 | 0 | 0
OC(CN1CCN(c2ccccc2F)CC1)c1ccc2[nH]ccc2c1 (stereo not drawn) | -5 | 6 | 0 | 1
CCOC(=O)c1c(N)sc(C(=O)Nc2ccc3c(c2)OCO3)c1C | 79* | 18 | 0 | -7
CN1C(=O)c2ccc(NC(=O)COc3ccc(Cl)cc3)cc2C1=O | -2 | -8 | 0 | 0
COc1cccc(-c2ccc(=O)n(CC(=O)Nc3ccc(C(=O)N4CCCC4)cc3)n2)c1 | -10 | 0 | 0 | 1
O=C(C1CCN(Cc2cccc(O)c2)CC1)N1CCN(Cc2ccccc2)CC1 | 4 | 48 | 0 | 0
O=C(NC1CCCCCC1)c1ccc2c(c1)OCO2 | 44* | 3 | 0 | -7
CCc1c(C)sc2ncn(C3CCN(C(=O)C4CCCC(OC)C4)CC3)c(=O)c12 (stereo not drawn) | 42* | 6 | 0 | 0
CC[C@@]1(O)C(=O)OCc2c1cc1n(c2=O)Cc2cc3c(CN(C)C)c(O)ccc3nc2-1 | 12 | 67*! | 0 | 0
CC1C(c2ccc3ccccc3n2)=CNc2ccccc21 (stereo not drawn) | 41* | 4 | 0 | -1
O=C1CCCC2=C1C(c1ccc(Br)cc1)Nc1ccc(C(=O)c3ccccc3)cc1N2 (stereo not drawn) | 51* | -1 | 0 | -1
O=C(NCCCCCCNC(=O)Nc1cccnc1)Nc1cccnc1 | 57* | -5 | 0 | 0
CCCN(Cc1cccs1)C(=O)Nc1cc(Cl)ccc1C(=O)OC | 2 | -3 | 0 | 2
COc1ccc(NC(=O)Nc2cccc(C)c2)cc1 | -34 | 2 | 0 | -3
O=C(c1ccc(Br)cc1)N1CCN(C2=NS(=O)(=O)c3ccccc32)CC1 | -2 | -4 | 0 | 0
Cn1nc(CC(=O)Nc2ccc(Cl)cc2)c2ccccc2c1=O | 39* | 19 | 1 | -1
COc1ccc(C=Nc2ccccc2C(N)=O)c2ccccc12 | 60* | 24 | 0 | 0
COc1ccc(C(C#N)N2CCCCCC2)cc1OC (stereo not drawn) | -1 | 14 | 2.0* | -1
c1cc(-n2cnc3c(NCCN4CCOCC4)nc(Nc4ccc(N5CCOCC5)cc4)nc32)cs1 | 62* | -17 | 0 | 1

Screens: PubChem, The Scripps Research Institute Molecular Screening Center
